According to ChEMBL document CHEMBL1961873, “Compounds: GSK PKIS; Assays: Nanosyn kinase panel” (2012):

Legend:
[1] = target: T1, Serine/threonine-protein kinase D2 (Homo sapiens) (UniProt Q9BZL6); settings: at 1 µM;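 further: mean value of PRKD2 inhibition, from the GSK PKIS screening panel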
T1 sequence (whole entry): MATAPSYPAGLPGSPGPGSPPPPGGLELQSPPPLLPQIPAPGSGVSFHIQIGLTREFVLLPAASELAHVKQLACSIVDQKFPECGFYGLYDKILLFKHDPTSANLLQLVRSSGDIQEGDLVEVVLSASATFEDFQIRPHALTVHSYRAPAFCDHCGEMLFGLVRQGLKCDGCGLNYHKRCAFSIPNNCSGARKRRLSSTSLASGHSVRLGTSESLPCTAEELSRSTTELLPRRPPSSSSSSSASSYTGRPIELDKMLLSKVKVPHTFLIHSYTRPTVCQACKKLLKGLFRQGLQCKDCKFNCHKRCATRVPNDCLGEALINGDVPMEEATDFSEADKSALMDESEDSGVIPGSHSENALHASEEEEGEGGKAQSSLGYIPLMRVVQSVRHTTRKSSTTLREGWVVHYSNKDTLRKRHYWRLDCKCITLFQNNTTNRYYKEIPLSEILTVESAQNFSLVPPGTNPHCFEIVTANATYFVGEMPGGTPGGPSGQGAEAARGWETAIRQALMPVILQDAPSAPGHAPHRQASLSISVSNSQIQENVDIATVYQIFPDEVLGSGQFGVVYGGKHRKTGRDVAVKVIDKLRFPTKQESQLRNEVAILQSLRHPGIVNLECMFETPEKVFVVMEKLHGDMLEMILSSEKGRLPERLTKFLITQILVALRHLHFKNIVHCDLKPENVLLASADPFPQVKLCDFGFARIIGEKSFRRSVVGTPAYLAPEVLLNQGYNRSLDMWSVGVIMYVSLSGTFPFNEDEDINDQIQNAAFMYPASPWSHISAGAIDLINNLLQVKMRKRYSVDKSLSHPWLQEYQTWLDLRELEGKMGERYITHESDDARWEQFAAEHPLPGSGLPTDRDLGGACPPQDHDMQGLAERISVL

[2] = target: T2, Serine/threonine-protein kinase D3 (Homo sapiens) (UniProt O94806); settings: at 0.1 µM
T2 sequence (whole entry): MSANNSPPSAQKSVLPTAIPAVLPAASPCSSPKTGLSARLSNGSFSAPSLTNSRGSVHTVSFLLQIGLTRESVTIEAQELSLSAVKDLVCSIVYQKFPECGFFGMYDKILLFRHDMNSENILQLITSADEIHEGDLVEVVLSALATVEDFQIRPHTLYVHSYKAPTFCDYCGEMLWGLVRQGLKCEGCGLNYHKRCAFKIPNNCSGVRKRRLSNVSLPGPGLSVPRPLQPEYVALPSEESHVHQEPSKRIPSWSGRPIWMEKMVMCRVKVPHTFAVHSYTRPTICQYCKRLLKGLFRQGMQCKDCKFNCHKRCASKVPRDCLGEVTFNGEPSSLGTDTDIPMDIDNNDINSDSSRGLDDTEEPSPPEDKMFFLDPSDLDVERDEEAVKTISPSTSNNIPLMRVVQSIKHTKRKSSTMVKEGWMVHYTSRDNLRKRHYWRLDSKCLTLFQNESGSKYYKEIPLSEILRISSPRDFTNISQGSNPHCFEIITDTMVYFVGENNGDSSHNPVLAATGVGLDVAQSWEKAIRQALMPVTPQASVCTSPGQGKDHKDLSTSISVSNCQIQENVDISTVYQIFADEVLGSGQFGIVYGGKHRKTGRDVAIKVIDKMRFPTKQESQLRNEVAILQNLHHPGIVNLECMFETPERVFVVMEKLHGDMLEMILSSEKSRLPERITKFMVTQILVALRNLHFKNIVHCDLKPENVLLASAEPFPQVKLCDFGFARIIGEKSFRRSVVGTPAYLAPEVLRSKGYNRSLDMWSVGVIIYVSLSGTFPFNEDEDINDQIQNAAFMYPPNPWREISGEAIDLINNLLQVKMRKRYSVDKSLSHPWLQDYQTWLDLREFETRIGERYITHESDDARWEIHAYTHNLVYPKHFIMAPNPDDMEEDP

[3] = target: T2, Serine/threonine-protein kinase D3 (Homo sapiens); settings: at 1 µM
[4] = target: T3, cGMP-dependent protein kinase 1 (Homo sapiens) (UniProt Q13976); settings: at 0.1 µM
T3 sequence (whole entry): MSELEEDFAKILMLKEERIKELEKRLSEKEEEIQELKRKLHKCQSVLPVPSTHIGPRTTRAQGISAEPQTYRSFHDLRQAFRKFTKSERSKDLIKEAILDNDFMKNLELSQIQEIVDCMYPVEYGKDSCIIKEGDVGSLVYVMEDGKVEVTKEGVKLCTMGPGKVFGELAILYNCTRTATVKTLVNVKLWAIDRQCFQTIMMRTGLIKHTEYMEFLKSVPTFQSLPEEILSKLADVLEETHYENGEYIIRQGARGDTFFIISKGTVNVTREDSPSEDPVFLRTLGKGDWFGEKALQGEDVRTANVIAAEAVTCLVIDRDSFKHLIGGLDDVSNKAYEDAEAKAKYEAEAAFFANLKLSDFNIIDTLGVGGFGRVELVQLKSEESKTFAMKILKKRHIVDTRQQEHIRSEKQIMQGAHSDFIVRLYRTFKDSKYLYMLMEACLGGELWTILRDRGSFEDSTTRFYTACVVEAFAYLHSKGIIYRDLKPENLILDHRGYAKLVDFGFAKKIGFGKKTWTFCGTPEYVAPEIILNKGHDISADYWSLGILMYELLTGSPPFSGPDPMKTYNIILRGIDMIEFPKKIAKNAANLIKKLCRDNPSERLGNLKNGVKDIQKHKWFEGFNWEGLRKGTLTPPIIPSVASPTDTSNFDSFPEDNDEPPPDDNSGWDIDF

[5] = target: T3, cGMP-dependent protein kinase 1 (Homo sapiens); settings: at 1 µM
[6] = target: T4, cGMP-dependent protein kinase 2 (Homo sapiens) (UniProt Q13237); settings: at 0.1 µM
T4 sequence (whole entry): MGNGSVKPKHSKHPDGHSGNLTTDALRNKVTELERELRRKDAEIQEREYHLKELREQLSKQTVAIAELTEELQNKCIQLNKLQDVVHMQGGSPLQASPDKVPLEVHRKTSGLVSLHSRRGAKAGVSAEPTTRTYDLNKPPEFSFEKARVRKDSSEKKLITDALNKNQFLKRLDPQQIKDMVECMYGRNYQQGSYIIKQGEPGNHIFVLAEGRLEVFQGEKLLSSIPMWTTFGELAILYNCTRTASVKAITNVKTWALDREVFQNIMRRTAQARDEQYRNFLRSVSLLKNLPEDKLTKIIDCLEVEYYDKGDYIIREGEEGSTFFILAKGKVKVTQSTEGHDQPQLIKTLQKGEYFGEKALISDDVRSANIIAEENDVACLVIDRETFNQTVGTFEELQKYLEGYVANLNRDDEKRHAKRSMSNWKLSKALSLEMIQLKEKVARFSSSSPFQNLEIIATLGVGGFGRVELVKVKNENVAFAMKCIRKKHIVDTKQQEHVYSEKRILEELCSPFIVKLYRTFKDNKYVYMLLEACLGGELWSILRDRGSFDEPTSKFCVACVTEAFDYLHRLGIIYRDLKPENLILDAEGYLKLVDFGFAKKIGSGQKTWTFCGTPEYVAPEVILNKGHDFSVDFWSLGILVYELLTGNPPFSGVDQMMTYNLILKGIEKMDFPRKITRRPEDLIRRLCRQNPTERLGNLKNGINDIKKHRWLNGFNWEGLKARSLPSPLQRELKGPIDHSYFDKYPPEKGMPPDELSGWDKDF

[7] = target: T4, cGMP-dependent protein kinase 2 (Homo sapiens); settings: at 1 µM
[8] = target: T5, cAMP-dependent protein kinase catalytic subunit PRKX (Homo sapiens) (UniProt P51817); settings: at 0.1 µM
T5 sequence (whole entry): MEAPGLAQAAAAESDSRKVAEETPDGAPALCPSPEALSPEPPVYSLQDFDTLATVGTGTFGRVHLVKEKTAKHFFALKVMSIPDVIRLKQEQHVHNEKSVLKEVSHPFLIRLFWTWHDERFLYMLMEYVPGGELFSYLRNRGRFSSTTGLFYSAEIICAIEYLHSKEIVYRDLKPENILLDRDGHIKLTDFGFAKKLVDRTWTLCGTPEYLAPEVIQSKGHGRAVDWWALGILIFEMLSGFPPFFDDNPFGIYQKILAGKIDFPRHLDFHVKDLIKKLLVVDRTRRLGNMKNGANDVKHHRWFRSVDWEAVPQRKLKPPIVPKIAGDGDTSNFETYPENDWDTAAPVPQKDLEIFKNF

[9] = target: T5, cAMP-dependent protein kinase catalytic subunit PRKX (Homo sapiens); settings: at 1 µM
[10] = target: Rho-associated protein kinase 1 (Homo sapiens) (UniProt Q13464); settings: at 0.1 µM
Rho-associated protein kinase 1 (Homo sapiens), sequence (Q13464 2-1354 limits assumed): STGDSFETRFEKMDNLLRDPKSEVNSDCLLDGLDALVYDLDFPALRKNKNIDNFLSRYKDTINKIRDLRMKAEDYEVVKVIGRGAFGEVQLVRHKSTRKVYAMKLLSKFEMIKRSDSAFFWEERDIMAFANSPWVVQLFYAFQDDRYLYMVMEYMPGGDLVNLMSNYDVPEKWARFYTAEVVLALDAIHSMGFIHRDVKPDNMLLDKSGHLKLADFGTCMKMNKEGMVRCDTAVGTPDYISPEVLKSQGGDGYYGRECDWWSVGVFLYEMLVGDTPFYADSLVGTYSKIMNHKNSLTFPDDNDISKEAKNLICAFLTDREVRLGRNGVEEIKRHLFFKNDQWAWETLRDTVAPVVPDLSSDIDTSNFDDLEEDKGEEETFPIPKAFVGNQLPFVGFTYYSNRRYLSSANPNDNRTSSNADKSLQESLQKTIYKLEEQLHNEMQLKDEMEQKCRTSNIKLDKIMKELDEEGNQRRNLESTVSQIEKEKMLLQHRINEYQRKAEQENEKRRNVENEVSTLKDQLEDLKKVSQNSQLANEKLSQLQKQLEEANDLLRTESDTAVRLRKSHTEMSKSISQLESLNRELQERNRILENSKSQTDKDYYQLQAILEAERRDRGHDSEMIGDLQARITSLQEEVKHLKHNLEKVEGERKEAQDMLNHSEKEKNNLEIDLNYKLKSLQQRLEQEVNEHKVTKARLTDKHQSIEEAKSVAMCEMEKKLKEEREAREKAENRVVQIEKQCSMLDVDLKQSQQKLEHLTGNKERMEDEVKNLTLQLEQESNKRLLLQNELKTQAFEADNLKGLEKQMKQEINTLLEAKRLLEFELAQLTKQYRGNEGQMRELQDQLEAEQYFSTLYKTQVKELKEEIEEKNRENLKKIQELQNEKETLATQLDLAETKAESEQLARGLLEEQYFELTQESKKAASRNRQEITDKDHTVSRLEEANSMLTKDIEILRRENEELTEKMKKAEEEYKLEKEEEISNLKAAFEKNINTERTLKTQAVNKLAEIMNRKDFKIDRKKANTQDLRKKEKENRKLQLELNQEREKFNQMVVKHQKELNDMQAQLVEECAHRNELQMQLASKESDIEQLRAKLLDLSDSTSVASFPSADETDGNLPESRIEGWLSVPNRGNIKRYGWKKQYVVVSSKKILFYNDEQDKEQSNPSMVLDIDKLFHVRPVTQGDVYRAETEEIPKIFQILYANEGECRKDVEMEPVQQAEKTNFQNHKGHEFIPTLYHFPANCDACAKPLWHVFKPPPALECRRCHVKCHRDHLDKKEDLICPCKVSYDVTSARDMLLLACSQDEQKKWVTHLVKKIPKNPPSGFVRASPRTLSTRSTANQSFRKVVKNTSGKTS

[11] = target: Rho-associated protein kinase 1 (Homo sapiens) (UniProt Q13464); settings: at 1 µM
[12] = target: Rho-associated protein kinase 2 (Homo sapiens) (UniProt O75116); settings: at 0.1 µM
Rho-associated protein kinase 2 (Homo sapiens), sequence (O75116 whole entry, looked up): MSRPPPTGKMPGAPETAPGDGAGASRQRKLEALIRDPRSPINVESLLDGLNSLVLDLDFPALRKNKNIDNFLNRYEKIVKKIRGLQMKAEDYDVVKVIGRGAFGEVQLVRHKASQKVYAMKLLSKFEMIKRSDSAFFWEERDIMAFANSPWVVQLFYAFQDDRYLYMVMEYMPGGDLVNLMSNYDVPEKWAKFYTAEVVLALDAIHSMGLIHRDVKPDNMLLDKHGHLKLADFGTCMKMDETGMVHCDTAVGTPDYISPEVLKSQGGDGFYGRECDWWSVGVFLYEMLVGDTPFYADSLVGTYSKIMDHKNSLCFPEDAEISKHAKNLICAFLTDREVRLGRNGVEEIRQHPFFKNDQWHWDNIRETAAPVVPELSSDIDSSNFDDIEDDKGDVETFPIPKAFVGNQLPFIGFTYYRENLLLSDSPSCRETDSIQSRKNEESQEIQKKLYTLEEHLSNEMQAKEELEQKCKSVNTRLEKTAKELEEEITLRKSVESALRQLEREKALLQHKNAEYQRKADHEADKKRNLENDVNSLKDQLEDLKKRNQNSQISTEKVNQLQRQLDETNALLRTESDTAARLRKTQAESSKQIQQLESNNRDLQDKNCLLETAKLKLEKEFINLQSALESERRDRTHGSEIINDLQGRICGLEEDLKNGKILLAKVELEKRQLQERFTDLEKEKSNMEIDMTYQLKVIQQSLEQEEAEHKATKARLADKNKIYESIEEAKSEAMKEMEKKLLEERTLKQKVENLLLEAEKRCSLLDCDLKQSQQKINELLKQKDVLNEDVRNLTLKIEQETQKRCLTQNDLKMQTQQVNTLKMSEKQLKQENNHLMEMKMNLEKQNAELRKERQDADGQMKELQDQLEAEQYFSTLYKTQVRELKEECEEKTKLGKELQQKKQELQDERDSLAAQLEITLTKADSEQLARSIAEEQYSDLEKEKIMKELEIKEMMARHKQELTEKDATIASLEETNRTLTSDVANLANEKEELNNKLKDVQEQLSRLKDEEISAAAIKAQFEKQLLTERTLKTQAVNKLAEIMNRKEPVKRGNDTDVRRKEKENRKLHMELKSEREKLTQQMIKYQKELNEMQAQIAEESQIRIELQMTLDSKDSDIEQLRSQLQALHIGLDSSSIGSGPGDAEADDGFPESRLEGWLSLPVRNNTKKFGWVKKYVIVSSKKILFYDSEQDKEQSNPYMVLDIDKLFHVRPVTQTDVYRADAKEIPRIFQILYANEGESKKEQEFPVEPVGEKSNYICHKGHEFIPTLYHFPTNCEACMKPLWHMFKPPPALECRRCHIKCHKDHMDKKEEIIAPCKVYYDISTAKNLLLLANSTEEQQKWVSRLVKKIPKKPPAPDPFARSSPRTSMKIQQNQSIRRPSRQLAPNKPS

[13] = target: Rho-associated protein kinase 2 (Homo sapiens) (UniProt O75116); settings: at 1 µM
[14] = target: Ribosomal protein S6 kinase alpha-1 (Homo sapiens) (UniProt Q15418); settings: at 0.1 µM
Ribosomal protein S6 kinase alpha-1 (Homo sapiens), sequence (Q15418 whole entry): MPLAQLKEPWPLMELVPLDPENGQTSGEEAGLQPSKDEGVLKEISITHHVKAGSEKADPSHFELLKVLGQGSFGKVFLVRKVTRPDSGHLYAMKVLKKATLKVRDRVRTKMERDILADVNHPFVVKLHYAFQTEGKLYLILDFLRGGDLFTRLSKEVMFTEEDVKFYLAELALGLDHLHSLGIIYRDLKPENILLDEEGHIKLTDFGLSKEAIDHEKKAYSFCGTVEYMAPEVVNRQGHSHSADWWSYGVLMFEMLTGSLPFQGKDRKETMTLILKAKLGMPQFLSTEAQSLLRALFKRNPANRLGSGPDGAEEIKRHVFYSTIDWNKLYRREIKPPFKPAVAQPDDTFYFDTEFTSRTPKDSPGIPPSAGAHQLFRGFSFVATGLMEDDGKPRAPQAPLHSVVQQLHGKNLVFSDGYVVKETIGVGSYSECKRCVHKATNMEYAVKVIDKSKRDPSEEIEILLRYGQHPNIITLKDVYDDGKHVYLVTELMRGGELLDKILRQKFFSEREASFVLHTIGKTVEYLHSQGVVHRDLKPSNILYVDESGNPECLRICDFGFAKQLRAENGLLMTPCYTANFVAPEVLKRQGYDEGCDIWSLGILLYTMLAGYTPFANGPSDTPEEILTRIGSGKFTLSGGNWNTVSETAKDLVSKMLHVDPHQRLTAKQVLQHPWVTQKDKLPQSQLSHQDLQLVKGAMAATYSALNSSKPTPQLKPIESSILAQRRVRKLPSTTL

[15] = target: Ribosomal protein S6 kinase alpha-1 (Homo sapiens) (UniProt Q15418); settings: at 1 µM
[16] = target: Ribosomal protein S6 kinase alpha-3 (Homo sapiens) (UniProt P51812); settings: at 0.1 µM
[17] = target: Ribosomal protein S6 kinase alpha-3 (Homo sapiens) (UniProt P51812); settings: at 1 µM
[18] = target: Ribosomal protein S6 kinase alpha-2 (Homo sapiens) (UniProt Q15349); settings: at 0.1 µM
Ribosomal protein S6 kinase alpha-2 (Homo sapiens), sequence (Q15349 whole entry): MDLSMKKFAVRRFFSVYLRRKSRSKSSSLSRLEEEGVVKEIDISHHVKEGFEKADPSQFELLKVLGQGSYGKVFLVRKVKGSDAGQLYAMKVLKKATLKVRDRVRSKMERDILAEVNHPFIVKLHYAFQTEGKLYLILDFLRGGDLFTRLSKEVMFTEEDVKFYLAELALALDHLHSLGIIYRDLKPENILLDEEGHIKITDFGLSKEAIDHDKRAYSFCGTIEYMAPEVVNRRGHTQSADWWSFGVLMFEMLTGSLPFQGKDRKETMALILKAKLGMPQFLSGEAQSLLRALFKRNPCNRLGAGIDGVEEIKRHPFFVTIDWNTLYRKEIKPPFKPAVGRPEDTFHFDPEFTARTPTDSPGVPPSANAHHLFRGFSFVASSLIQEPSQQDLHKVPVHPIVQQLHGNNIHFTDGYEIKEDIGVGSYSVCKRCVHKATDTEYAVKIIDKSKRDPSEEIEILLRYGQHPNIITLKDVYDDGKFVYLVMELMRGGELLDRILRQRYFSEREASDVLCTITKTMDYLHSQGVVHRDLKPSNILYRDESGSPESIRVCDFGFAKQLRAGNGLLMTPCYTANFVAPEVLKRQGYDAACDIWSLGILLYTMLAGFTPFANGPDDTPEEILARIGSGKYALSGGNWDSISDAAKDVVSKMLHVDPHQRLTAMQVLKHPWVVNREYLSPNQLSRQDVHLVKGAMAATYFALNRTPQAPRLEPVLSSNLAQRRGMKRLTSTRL

[19] = target: Ribosomal protein S6 kinase alpha-2 (Homo sapiens) (UniProt Q15349); settings: at 1 µM
[20] = target: Ribosomal protein S6 kinase alpha-6 (Homo sapiens) (UniProt Q9UK32); settings: at 0.1 µM;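 further: reported value is the mean inhibition of RSK4, from the GSK PKIS kinase inhibitor screen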
Ribosomal protein S6 kinase alpha-6 (Homo sapiens), sequence (Q9UK32 whole entry): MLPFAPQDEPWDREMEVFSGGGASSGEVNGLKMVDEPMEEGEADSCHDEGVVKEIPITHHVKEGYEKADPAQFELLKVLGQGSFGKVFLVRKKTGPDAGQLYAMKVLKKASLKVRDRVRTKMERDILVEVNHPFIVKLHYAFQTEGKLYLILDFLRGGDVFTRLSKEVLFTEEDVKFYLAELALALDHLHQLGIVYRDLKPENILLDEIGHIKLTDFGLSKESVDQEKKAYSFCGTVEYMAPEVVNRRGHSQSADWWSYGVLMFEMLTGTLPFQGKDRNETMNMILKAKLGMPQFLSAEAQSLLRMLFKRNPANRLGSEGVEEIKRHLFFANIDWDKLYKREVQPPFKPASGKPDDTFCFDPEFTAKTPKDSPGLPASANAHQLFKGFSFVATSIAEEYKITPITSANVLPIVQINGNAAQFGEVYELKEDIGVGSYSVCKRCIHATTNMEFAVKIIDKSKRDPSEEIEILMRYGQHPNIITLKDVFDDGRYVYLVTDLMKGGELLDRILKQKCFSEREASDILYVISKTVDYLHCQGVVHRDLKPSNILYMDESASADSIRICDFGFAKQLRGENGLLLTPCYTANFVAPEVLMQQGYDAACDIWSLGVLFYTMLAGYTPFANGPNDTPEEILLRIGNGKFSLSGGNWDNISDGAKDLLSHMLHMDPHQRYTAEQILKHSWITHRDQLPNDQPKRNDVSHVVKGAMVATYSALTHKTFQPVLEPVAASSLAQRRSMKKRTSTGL

SMILES | inhibition [1] [%] | inhibition [2] [%] | inhibition [3] [%] | inhibition [4] [%] | inhibition [5] [%] | inhibition [6] [%] | inhibition [7] [%] | inhibition [8] [%] | inhibition [9] [%] | inhibition [10] [%] | inhibition [11] [%] | inhibition [12] [%] | inhibition [13] [%] | inhibition [14] [%] | inhibition [15] [%] | inhibition [16] [%] | inhibition [17] [%] | inhibition [18] [%] | inhibition [19] [%] | inhibition [20] [%]
Cc1ccc(-c2cc3c(NC(=O)C4CC4)ncnc3o2)cc1 | 6.17 | 5.27 | 7.32 | 3.82 | 5.54 | 1.95 | 4.28 | 1.05 | 0.33 | 1.09 | 2.27 | 2.81 | 1.43 | 2.52 | 4.28 | 1.27 | 2.17 | 2.35 | 2.3 | 0.9
O=C(Nc1n[nH]c2nnc(-c3cccnc3)cc12)C1CC1 | 0.68 | -0.7 | 0.02 | -0.91 | 0.14 | 1.31 | 7.32 | -0.34 | -0.33 | -0.21 | 1.3 | 0.06 | 0.61 | 0.83 | 0.39 | 0.41 | 0.86 | 0.73 | 1.89 | 0.32
NS(=O)(=O)c1cccc(N/C=C2\C(=O)Nc3ccccc32)c1 | 11 | 5 | 9.04 | 3.34 | 4.68 | 1.91 | 7.34 | 1.79 | 2.25 | 1.58 | 3.96 | 2.91 | 5.46 | 3.72 | 17.6 | 2.42 | 15.2 | 5.57 | 26.2 | 4.77
CN1CCC(n2cnc(-c3ccc(F)cc3)c2-c2ccnc(NCCO)n2)CC1 | 14.8 | 6.16 | 11 | 1.3 | 4.89 | 2.55 | 5.54 | 3.06 | 5.03 | 0.7 | 4.39 | 3.23 | 8.52 | 1.81 | 6.04 | 0.9 | 3.09 | 3.09 | 4.29 | 1.56
CC1=C(C(=O)Nc2ccc3[nH]nc(C)c3c2)C(c2ccc(C(F)(F)F)cc2)CC(=O)N1 (stereo not given) | 4.33 | 3.46 | 9.27 | 3.93 | 18.2 | 5.55 | 40.2 | 7.3 | 47 | 67.8 | 89.8 | 70.3 | 83.8 | 2.72 | 11.3 | 1.64 | 17.2 | 1.77 | 9.89 | 3.48
CNC(=O)c1sc(-n2cnc3cc(OC)c(OC)cc32)cc1OCc1ccccc1C(F)(F)F | 4.27 | 4.09 | 4.54 | 2.58 | 2.12 | 1.27 | 1.38 | 2.66 | 1.17 | 0.61 | 0.26 | 2.94 | 1.36 | 1.1 | 2.58 | 1.77 | 3.02 | 2.72 | 2.3 | 0.81
Cc1cc(O)cc(C)c1/C=C/c1cncc(C(N)=O)c1 | 2.16 | 3.14 | 2.74 | 2.79 | 5.83 | 0.33 | 3.49 | 1.71 | 3.29 | 2.2 | 3.29 | 3.18 | 2.02 | 0.33 | -0.09 | 1.07 | -0.35 | 1.1 | 1.48 | 0.72
COC(=O)Nc1nc2ccc(Oc3ccc(NC(=O)Nc4cc(C(F)(F)F)ccc4F)cc3)cc2s1 | 1.09 | 0.52 | 0.53 | 1.65 | 2.05 | 1.07 | 1.92 | 0.15 | -0.17 | 0.74 | 1.94 | 0.66 | 1.17 | 1.59 | 2.46 | 0.8 | 2.83 | 3.19 | 13.1 | 0.36
CCN1CCC(C(=O)Nc2n[nH]c3nnc(-c4cccc(F)c4F)cc23)CC1 | 0.06 | -0.39 | -0.3 | 0.16 | 0.21 | -1.12 | 0.85 | 0.8 | 0.57 | -0.76 | -0.9 | 0.68 | -0.77 | 0.15 | 0.28 | 1.06 | 2.16 | -0.71 | 1.38 | 0.8
NS(=O)(=O)c1ccc(N/N=C2\C(=O)Nc3cccc(CCc4ccncc4)c32)cc1 | 0.82 | 0.3 | 0.91 | 0.22 | -0.46 | -0.44 | -0.5 | 0.12 | 0.09 | 0.65 | 1.51 | 0.96 | 1.68 | 2.2 | 1.84 | 2.02 | 2.03 | 2.79 | 7.37 | 3.11
